Source: PubChem
Shown are actives, neighbours in structure and some others; about 3.5% of the full set was active somewhere.
FBW7 activator – activators of human E3 ligase FBW7; Q969H0; AlphaScreen FBW7–phospho-cyclin E peptide binding, activator screen; normalized activity (activation), % at 26.1 µM; 650,000 tested, 0.13% active; AID 1259310; in the data active = normalized activity above about 1.9%;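 note: purified mutant Fbw7 with reduced substrate affinity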
Target sequence (Q969H0 whole entry, looked up): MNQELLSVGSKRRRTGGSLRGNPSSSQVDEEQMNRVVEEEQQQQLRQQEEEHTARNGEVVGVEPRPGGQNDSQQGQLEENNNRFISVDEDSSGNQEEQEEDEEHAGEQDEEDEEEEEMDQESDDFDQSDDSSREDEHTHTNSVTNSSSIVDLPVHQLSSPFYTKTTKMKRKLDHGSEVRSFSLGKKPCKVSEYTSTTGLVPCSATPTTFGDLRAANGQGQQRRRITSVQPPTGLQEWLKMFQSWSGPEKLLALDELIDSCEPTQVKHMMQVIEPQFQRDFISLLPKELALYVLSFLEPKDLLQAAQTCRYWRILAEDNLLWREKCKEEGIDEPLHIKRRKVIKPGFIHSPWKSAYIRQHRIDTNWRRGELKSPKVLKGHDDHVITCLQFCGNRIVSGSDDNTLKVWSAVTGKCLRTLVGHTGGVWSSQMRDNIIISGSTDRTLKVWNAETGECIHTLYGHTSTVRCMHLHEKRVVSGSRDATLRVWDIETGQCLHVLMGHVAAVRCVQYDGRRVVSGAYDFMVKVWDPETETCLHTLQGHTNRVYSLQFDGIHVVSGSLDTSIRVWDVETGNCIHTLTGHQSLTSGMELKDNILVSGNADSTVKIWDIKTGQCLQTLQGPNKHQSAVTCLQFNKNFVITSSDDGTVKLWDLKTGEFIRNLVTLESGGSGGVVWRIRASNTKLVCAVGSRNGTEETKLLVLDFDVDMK
MITF inh – inhibitors of human MITF; O75030; AlphaScreen MITF homodimerization, bead proximity signal; inhibition, % at 2.6 µM; 650,000 tested, 0.91% active; AID 1259374; in the data active = inhibition above about 50%
GPR151 ag – activators of human GPR151; PathHunter beta-arrestin GPR151 cells, luminescence; activation, % at 11.2 µM; 650,000 tested, 1% active; in the data active = activation above about 4.9%
TEAD-YAP inh – TEAD-YAP interaction inhibition; 640,000 tested, 1.4% active; inhibition, % at 9.12 µM; HEK-TIYL cells, TEAD-Gal4/YAP UAS-luciferase luminescence; in the data active = inhibition above about 32%
GPR151 confirm – human GPR151 activation, confirmation screen. activation, % at 11.2 µM. shares compounds with GPR151 ag. GPR151 PathHunter beta-arrestin cells, luminescence, 90 min; % of EA-reagent control over plate median. 6,700 tested, under 10 active. AID 1508609;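 active = mean percent activation across replicates above the confirmation screen cutoff of 4.91%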
GPR119 ag – activates human GPR119 in a GPR151 counter-screen; shares compounds with GPR151 ag; GPR119 PathHunter beta-arrestin cells, luminescence, 90 min; 0 = compound-well median, 100 = enzyme-acceptor control; activation, % at 11.2 µM; 6,700 tested, 0.3% active;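 active = mean percent activation in the counterscreen above 29.09%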;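 note: counterscreen on off-target GPR119 to flag nonselective hits from the GPR151 activator screen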
Of the large screens only hits and unclear results are named; the others gave an inactive call (follow-up assays come after a bar, where shown).

O=C(Nc1ccc2[nH]ncc2c1)[C@H]1CCN(C(=O)[C@@H](O)CSc2ccc(Br)cc2)C1	GPR151 ag 5.7 | GPR151 confirm inactive | GPR119 ag inactive
O=C(NCc1ccccc1)c1cc2cc([N+](=O)[O-])ccc2oc1=O	GPR151 ag 13 | GPR151 confirm inactive | GPR119 ag inactive
O=C(NCc1ccco1)/C(=C/c1ccc(Cl)cc1)NC(=O)c1ccco1	GPR151 ag 5.7 | GPR151 confirm inactive | GPR119 ag inactive
C[C@@H]1NC(=O)[C@@H]2C[C@H](NC(=O)c3ccc(F)cc3)CN2C1=O	none
COc1ccc(-c2noc(CN3CCN(c4ccc(F)cc4)CC3)n2)c(OC)c1OC	GPR151 ag 6.5 | GPR151 confirm inactive | GPR119 ag inactive
COc1ccc(-n2nc3ccc(NC(=O)c4ncn[nH]4)cc3n2)cc1Cl	GPR151 ag 5.0 | GPR151 confirm inactive | GPR119 ag inactive
COc1ccc(-c2cc(C(=O)N(C)Cc3ccccc3)on2)cc1OC	GPR151 ag 5.9 | GPR151 confirm inactive | GPR119 ag inactive
COc1cccc(/C=C/C(=O)c2c(C)cc(C)[nH]c2=O)c1O	none
Cc1cccc(-n2c(CNC(=O)c3ccc(C(C)(C)C)cc3)n[nH]c2=S)c1	none
CCN(CC)c1nc(Nc2ccc(C(F)(F)F)cc2)nc(NC2CCN(Cc3ccccc3)CC2)n1	none
C#CCCCO/N=C1\C[C@@H](O)[C@@H](O)[C@@H]2[C@@H]3C(=O)N([C@@H](C)c4ccccc4)C(=O)[C@@H]3CC[C@H]12	GPR151 ag 9.5 (no result: TEAD-YAP inh) | GPR151 confirm inactive | GPR119 ag inactive
COCCN1CC(CNC(=O)c2cc(COc3ccc(F)cc3Cl)on2)CC1=O (stereo not given)	GPR151 ag 9.8 | GPR151 confirm inactive | GPR119 ag inactive
COc1ccc(S(=O)(=O)N2CCCC(C(=O)O)C2)cc1C (stereo not given)	none
COc1ccc(Nc2nc(Cl)c(C(F)(F)F)c(Cl)c2Cl)cc1	none
COc1ccc(OC)c(NC(=O)c2nn(-c3ccc(OC)cc3OC)c(=O)c3ccccc23)c1	GPR151 ag 8.7 | GPR151 confirm inactive | GPR119 ag inactive
COc1cccc(C(=O)COC(=O)CCC(=O)Nc2ccc([N+](=O)[O-])cc2)c1	none
Cc1ccc(-n2c(N)c(C(=O)O)c3nc4ccccc4nc32)cc1C	none
CNC(=O)c1ncccc1Nc1cc(Nc2ccc(C(=O)N(C)C)cc2OC)ncc1C(F)(F)F	none
CCC(C)NC(=O)C1=C(C)C(=O)OC12CCCCC2 (stereo not given)	GPR151 ag 12 | GPR151 confirm inactive | GPR119 ag inactive
COc1ccc(Cl)cc1N(CC(=O)Nc1cccc(C(C)=O)c1)S(C)(=O)=O	GPR151 ag 5.8 | GPR151 confirm inactive | GPR119 ag inactive
COc1ccc(OC)c(N2C(=N)/C(=C(/O)c3ccc(C)cc3)C(c3ccc4c(c3)OCO4)C3=C2CCCC3=O)c1 (stereo not given)	none
CC(=O)NCC1Cc2cccc(-c3ccc(S(C)(=O)=O)cc3)c2O1 (stereo not given)	GPR151 ag 7.3 | GPR151 confirm inactive | GPR119 ag inactive
O=C(Cn1cc(/C=C/c2nc(O)c([N+](=O)[O-])c(=O)[nH]2)c2ccccc21)Nc1ccc(F)cc1	GPR151 ag 5.5 | GPR151 confirm inactive | GPR119 ag inactive
CC1=CC(C)(C)NC(=S)N1c1ccc(Cl)cc1	none
Nc1ccc2nc(-c3ccc(N=Cc4cc([N+](=O)[O-])cc([N+](=O)[O-])c4O)cc3)[nH]c2c1	GPR151 ag 7.0 | GPR151 confirm inactive | GPR119 ag inactive
CC(Oc1ccc(C(C)(C)C)cc1)C(=O)NC1CCS(=O)(=O)C1 (stereo not given)	GPR151 ag 5.2 | GPR151 confirm inactive | GPR119 ag inactive
O=C(NCCNC(=O)c1cccc(Cl)c1)c1ccc(NC(=O)C2CC2)cc1	none
CCC(C)c1ccccc1OCC(O)CN1CCCCC1 (stereo not given)	none
CCCC1(C2CCN(Cc3ccc(O)cc3)CC2)NC(=O)N(CC2CCCO2)C1=O (stereo not given)	GPR151 ag 6.0 | GPR151 confirm inactive | GPR119 ag inactive
Cc1csc(NC(=O)C2CCC(C)(C(=O)O)C2(C)C)n1 (stereo not given)	GPR151 ag 7.3 | GPR151 confirm inactive | GPR119 ag inactive
O=C1CC2(CCCC2)CC(=O)N1c1ccc(F)cc1F	none
Cn1cc(S(=O)(=O)NCCC(c2ccccc2)c2ccccc2)c(=O)n(C)c1=O	GPR151 ag 4.9 | GPR151 confirm inactive | GPR119 ag inactive
